Test results: the supplement of paper PMC8253809
Where “and” joins values, the source holds several entries; their conditions need not be identical. Equal values may be shown once.

Assays:
Assay in all cases: growth inhibition (% activity, log2 RLU normalised to DMSO / staurosporine); higher = more growth inhibition
Conditions in all cases: 33 µM
DIPGX29 = tested on: DIPGX29 (H3.3 K27M diffuse intrinsic pontine glioma line)
Outline: (§1)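 In triplicate, pHGG cell lines and H9-derived neural stem cells were treated for 7 days at 37 °C, 5% CO2 with approved drugs at a single final concentration of about 33 μM, added by pin tool. CellTiter-Glo luminescence, after log2 transformation, was normalised on each plate to % activity between solvent and positive control wells. Growth inhibition is reported as the median across replicates.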

DIPGX37 = tested on: DIPGX37 (H3.3 K27M diffuse intrinsic pontine glioma line)
Outline: as §1

DIPGX7 = tested on: DIPGX7 (H3.3 K27M diffuse intrinsic pontine glioma line)
Outline: as §1

DIPGX9 = tested on: DIPGX9 (diffuse intrinsic pontine glioma line)
Outline: as §1

HGGX39 = tested on: HGGX39 (paediatric high-grade glioma line)
Outline: as §1

HGGX6 = tested on: HGGX6 (H3.3 G34R paediatric high-grade glioma line)
Outline: as §1

HNSC = tested on: HNSC
Outline: as §1

SUDIPGIV = tested on: SUDIPGIV (diffuse intrinsic pontine glioma line)
Outline: as §1

SUDIPGVI = tested on: SUDIPGVI (diffuse intrinsic pontine glioma line)
Outline: as §1

SUDIPGXIII = tested on: SUDIPGXIII (diffuse intrinsic pontine glioma line)
Outline: as §1

| Structure (SMILES) | growth inhibition (DIPGX29) | growth inhibition (DIPGX37) | growth inhibition (DIPGX7) | growth inhibition (DIPGX9) | growth inhibition (HGGX39) | growth inhibition (HGGX6) | growth inhibition (HNSC) | growth inhibition (SUDIPGIV) | growth inhibition (SUDIPGVI) | growth inhibition (SUDIPGXIII) |
| --- | --- | --- | --- | --- | --- | --- | --- | --- | --- | --- |
| CCCN(CCC)S(=O)(=O)c1ccc(C(=O)O)cc1 | -1.26% | 2.49% | 0.672% | 0.0871% | 1.02% | -3.52% | 8.98% | 1.56% | -6.21% | 0.262% |
| CC(C)NCC(O)COc1cccc2ccccc12 (configuration not stated) | -0.19% | -0.496% | -0.508% | 1.12% | 0.98% | 0.0936% | -3.29% | -1.1% | 0.673% | – |
| Nc1ccc(S(N)(=O)=O)cc1 | -0.377% | 1.14% | 0.22% | 1.31% | 2.44% | 0.596% | -1.62% | -1.35% | 0.652% | 1.2% |
| O=c1ccc2ccccc2o1 | 0.12% | 0.196% | -0.587% | 2.02% | 1.94% | 0.845% | -0.623% | -0.0159% | 1.45% | – |
| C#C[C@]1(O)CC[C@H]2[C@@H]3CCC4=CC(=O)CC[C@@H]4[C@H]3CC[C@@]21C | -0.22% | 3.5% | 1.4% | 2.42% | 4.07% | 7.23% | 6.68% | -0.735% | 0.661% | – |
| CN(C)c1ccc(C(=C2C=CC(=[N+](C)C)C=C2)c2ccc(N(C)C)cc2)cc1 | 39.6% | 42.1% | 42.3% | 41.4% | 51.4% | 48.2% | 72.2% | 43.1% | 50% | 74.4% |
| COC(=O)C1=CO[C@@H](O[C@@H]2O[C@H](CO)[C@@H](O)[C@H](O)[C@H]2O)[C@@H]2C(CO)=CC[C@H]12 | -1.79% | -0.171% | -2.08% | 0.601% | 0.266% | 2.37% | -2.11% | -1.32% | -2.76% | – |
| Cc1c(Nc2ncccc2C(=O)O)cccc1C(F)(F)F | 0.454% | 2.84% | 0.522% | 1.64% | 1.78% | 3.08% | 1.18% | -3.76% | 2.1% | – |
| CCCCNc1cc(C(=O)O)cc(S(N)(=O)=O)c1Oc1ccccc1 | -3.49% | -2.83% | -0.851% | -2.74% | -2.98% | -3.62% | -3.52% | -5.34% | -8.55% | -2.43% |
| CCCSc1ccc2[nH]c(NC(=O)OC)nc2c1 | 7.72% | 7.1% | 6.94% | 11.9% | 15.5% | 7.25% | 61.3% | 19% | -3.32% | 4.87% |
| Cc1onc(-c2ccccc2)c1-c1ccc(S(N)(=O)=O)cc1 | 0.8% | 1.05% | 0.883% | 0.672% | 3.67% | 2.37% | -0.462% | -2.73% | 2.54% | – |
| C=C[C@H]1CN2CC[C@H]1C[C@H]2[C@H](O)c1ccnc2ccc(OC)cc12 | 2.06% | 3.05% | 2.14% | 2.35% | 3.17% | 1.13% | 2.99% | 2.17% | 4.23% | -0.182% |
| O=C(O)C[C@H](O)C[C@H](O)/C=C/c1c(C2CC2)nc2ccccc2c1-c1ccc(F)cc1 | 16.1% | -2.02% | 38.6% | 7.33% | 48.3% | 30.8% | 56.2% | 39.9% | 33.5% | 32.8% |
| CCCN1CCCC[C@H]1C(=O)Nc1c(C)cccc1C | -0.141% | 1.83% | 0.26% | 0.846% | 2.25% | 1.44% | -0.32% | -1.01% | 0.908% | – |
| CC[C@H]1OC(=O)[C@H](C)[C@@H](O[C@H]2C[C@@](C)(OC)[C@@H](O)[C@H](C)O2)[C@H](C)[C@@H](O[C@@H]2O[C@H](C)C[C@H](N(C)C)[C@H]2O)[C@](C)(O)C[C@@H](C)/C(=N\OCOCCOC)[C@H](C)[C@@H](O)[C@]1(C)O | -1.55% | -0.523% | -0.0281% | 1.56% | 1.63% | 0.659% | -0.847% | 0.447% | -0.66% | – |
| CCCc1nc(C)c2c(=O)nc(-c3cc(S(=O)(=O)N4CCN(CC)CC4)ccc3OCC)[nH]n12 | -1.2% | -1.39% | -0.617% | 0.618% | 1.97% | 2.02% | -2.13% | 0.711% | 0.112% | – |
| CCn1cc(C(=O)O)c(=O)c2cc(F)c(N3CCN(C)CC3)cc21 | 0.946% | 0.351% | 1.65% | 1.44% | 2.84% | 0.565% | 3.22% | 1.47% | 1.27% | 1.57% |
| CC[C@H]1OC(=O)[C@H](C)[C@@H](O[C@H]2C[C@@](C)(OC)[C@@H](O)[C@H](C)O2)[C@H](C)[C@@H](O[C@@H]2O[C@H](C)C[C@H](N(C)C)[C@H]2O)[C@](C)(O)C[C@@H](C)[C@@H]2N[C@@H](COCCOC)O[C@H]([C@H]2C)[C@]1(C)O | -1.13% | -1.4% | -1.51% | -0.804% | -0.699% | -1.07% | -4.19% | -1.28% | -0.768% | – |
| N#CC1(c2ccc(NC(=O)c3cccnc3NCc3ccncc3)cc2)CCCC1 | 1.93% | -3.69% | 2.91% | 3.39% | 8.17% | 4.45% | 1.96% | 7.08% | -1.37% | – |
| CC1(C)S[C@@H]2[C@H](NC(=O)C(C(=O)O)c3ccccc3)C(=O)N2[C@H]1C(=O)O (some centres not stated) | 0.227% | 2.06% | 0.432% | 0.809% | 2.53% | 1.87% | 0.956% | -0.316% | 3.27% | 0.516% |
| COc1cc2c(cc1OC)CC(=O)N(CCCN(C)C[C@H]1Cc3cc(OC)c(OC)cc31)CC2 | -0.791% | 1.83% | 1.52% | 1.21% | 2.26% | 0.769% | 7.75% | 0.5% | 1.04% | – |

| Structure (SMILES) | growth inhibition (DIPGX29) | growth inhibition (DIPGX37) | growth inhibition (DIPGX7) | growth inhibition (DIPGX9) | growth inhibition (HGGX39) | growth inhibition (HGGX6) | growth inhibition (HNSC) | growth inhibition (SUDIPGIV) | growth inhibition (SUDIPGVI) | growth inhibition (SUDIPGXIII) |
| --- | --- | --- | --- | --- | --- | --- | --- | --- | --- | --- |
| O=C(O)c1cccnc1Nc1cccc(C(F)(F)F)c1 | -0.796% | 3.58% | -0.0228% | 0.51% | 1.81% | 2.52% | -1.26% | -3.93% | 2.23% | – |
| Oc1c(Br)cc(Br)c2cccnc12 | -0.427% | 0.213% | 1.4% | 1.88% | 2.61% | 1.93% | -0.441% | 0.619% | 2.93% | – |
| Cc1ccc(S(=O)(=O)NC(=O)NN2CCCCCC2)cc1 | -1.75% | 0.973% | -0.7% | -1.05% | 0.24% | 1.06% | -3.09% | -2.7% | -0.0433% | – |
| N=C(N)c1ccc(N=NNc2ccc(C(=N)N)cc2)cc1 | -2.11% | -3.98% | -0.967% | -1.13% | 7.13% | 4.38% | -4.44% | 15.4% | 0.511% | – |
| CCCCCCCN(CC)CCCC(O)c1ccc(NS(C)(=O)=O)cc1 (configuration not stated) | -0.358% | 0.859% | 2.25% | 1.97% | 2.78% | 0.985% | -2.1% | 0.633% | 1.61% | – |
| CCn1cc(C(=O)O)c(=O)c2ccc(C)nc21 | -2.16% | -2.18% | -0.91% | 0.0696% | -0.871% | 0.278% | -2.82% | -0.499% | -1.38% | – |
| COc1ccc(CC(C)NCC(O)c2ccc(O)c(NC=O)c2)cc1 (configuration not stated) | -0.234% | -0.809% | 0.814% | 0.302% | 3.66% | 0.0101% | 6.49% | 0.93% | 1.33% | -1.79% |
| Cc1ncc([N+](=O)[O-])n1CC(C)O (configuration not stated) | -2.47% | -0.804% | -1.3% | 0.505% | -1.86% | 0.138% | -4.53% | -1.52% | -0.382% | – |
| CC(C)(C)C(=O)C(Oc1ccc(Cl)cc1)n1ccnc1 (configuration not stated) | 0.826% | 1.56% | 3.93% | 1.25% | 5.9% | 4.74% | 5.37% | 7.06% | 2.6% | – |
| CC1(C)S[C@@H]2[C@H](NC(=O)Cc3ccccc3)C(=O)N2[C@H]1C(=O)O | -0.211% | 1.76% | 0.712% | 0.921% | 2.76% | 0.0221% | 1.53% | 0.754% | 0.396% | – |
| Cc1c(O)c(=O)ccn1C | -0.259% | -0.497% | -0.173% | 1.03% | 0.26% | 1.77% | -3.85% | -2.04% | 0.573% | – |
| C[C@@H](O)[C@H]1C(=O)N2C(C(=O)OCOC(=O)C(C)(C)C)=C(SC3CN(C4=NCCS4)C3)[C@H](C)[C@H]12 | -0.211% | 2.3% | 0.926% | 0.809% | 1.15% | 0.471% | -0.363% | -0.736% | 2.12% | – |
| CCC(C)n1ncn(-c2ccc(N3CCN(c4ccc(OCC5COC(Cn6cncn6)(c6ccc(Cl)cc6Cl)O5)cc4)CC3)cc2)c1=O (configuration not stated) | -0.782% | 1.27% | 1.59% | 1.24% | 4.33% | 1.37% | 7.95% | 1.44% | 1.98% | – |
| O=C(O)Cc1ccccc1Nc1c(Cl)cccc1Cl | -1.37% and -2.99% and -0.71% | -1.99% and -1.73% and 0.418% | -1.57% and -1.88% and -1.25% | -1.08% and -0.109% and -0.719% | -2.62% and -2.86% and 0.69% | 0.514% and 2.52% and -0.0763% | -3.6% and -4.25% and -2.46% | -6.51% and -6.18% and -5.78% | -1.69% and -1.9% and -1.43% | -0.705% and -7.4% and 0.367% |
| C=C(c1ccc(C(=O)O)cc1)c1cc2c(cc1C)C(C)(C)CCC2(C)C | 8.85% | -3.45% | 11% | 10.4% | 12.4% | 9.38% | 14.6% | 6.25% | 9.87% | – |
| CC(C)[C@H]1CC[C@H](C(=O)N[C@H](Cc2ccccc2)C(=O)O)CC1 | -0.743% | 0.294% | 0.0113% | 0.231% | 1.32% | 1.09% | -0.0956% | -1.21% | -0.179% | – |
| CN(C)CCC=C1c2ccccc2CCc2ccccc21 | 0.114% | 2.57% | 1.28% | 1.79% | 5.11% | 2.03% | 0.41% | 1.93% | 2.05% | – |
| O[C@@H]1CO[C@H]2[C@@H]1OC[C@@H]2O | -2.46% | 0.0638% | -2.43% | -0.699% | 0.692% | 0.785% | -3.92% | -2.68% | -0.216% | – |
| CN1CCN(c2cc3c(cc2F)c(=O)c(C(=O)O)cn3-c2ccc(F)cc2)CC1 | 0.274% | 1.39% | 0.237% | 1.68% | 1.58% | -0.335% | 4.83% | 0.444% | 1.63% | 0.0917% |
| CC(C)CC(N)=O | 0.179% | 0.749% | -0.469% | -0.164% | 0.0712% | 1.61% | -1.96% | -1.02% | -0.151% | -12.8% |
